From PubChem BioAssay
The list is not random: actives were taken first. Their share in the collection is about 2.4%.
POLB inh: blocks human DNA polymerase beta activity; Pol beta primer extension/strand displacement, fluorescence kinetic; Potency, µM (highest dose often 114 µM), hits mostly inhibitors; P06746; AID 485314; 340,000 tested, 1.3% active
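Homogeneous kinetic assay of primer extension and strand displacement by 10 nM Pol beta, preincubated 15 min at room temperature with compound before 50 nM substrate (final) was added. Read at 0 and 10 min; four-parameter Hill fit.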
WRN inhibitor: WRN helicase (human) inhibition; Q14191; WRN helicase unwinding, fluorescent forked duplex, kinetic; Potency, µM (top dose mostly 114 µM), usual class: inhibitors; 360,000 tested, 0.46% active; note: nearly all actives have a fitted effect of over 55% in size
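Primary qHTS, 1536-well format. 20 nM WRN + compound, 15 min RT; start with 100 nM forked fluorophore/quencher duplex, 2 mM ATP (final); kinetic read ex 525/em 598 nm.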
Pol kappa inh-1: inhibitors of human DNA polymerase kappa. Q9UBT6. purified Pol kappa, fluorescent DNA synthesis assay, 10 min. Potency, µM (doses to about 107 µM), most hits filed as inhibitors. 400,000 tested, 0.53% active
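Fluorescent qHTS in 1536-well format: enzyme (10 nM) and compound sat 15 min at room temperature before 50 nM substrate (final) was added. Signal taken at 0 and 10 min; no-enzyme buffer wells were negative controls.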
FEN1 inhibitor: blocks human flap endonuclease 1 | Recombinant FEN1 flap cleavage, fluorescence, 15 min | AID 588795 | 390,000 tested, 0.35% active | Potency, µM (doses to about 114 µM), hits mostly inhibitors | P39748; note: nearly all actives have a fitted effect of over 65% in size
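Concentration–response screening of FEN1 (10 nM): 15 min compound preincubation at room temperature, reaction started with 50 nM substrate and read at 0 and 15 min. Corrected, normalized data were fitted by a four-parameter Hill equation.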
Pol eta inh-1: blocks human DNA polymerase eta activity | Q9Y253 | recombinant Pol eta, fluorescent DNA replication assay | Potency, µM (doses to about 114 µM), most hits filed as inhibitors | 390,000 tested, 1.2% active | AID 588591
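Pol eta at 10 nM preincubated with compounds 15 min at room temperature; reaction started with fluorescent substrate (50 nM final) and read kinetically at 0 and 10 min.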
POLI inh: inhibitors of human DNA polymerase iota. Potency, µM (doses to about 115 µM), hits mostly inhibitors. 390,000 tested, 1% active. Pol iota fluorescent replication assay, 10 min. Q9UNA4
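Fluorescent replication assay read twice, at 0 min and 10 min after adding 50 nM (final) substrate. Enzyme (10 nM) and compounds were first incubated 15 min at room temperature; enzyme-free buffer wells were negative controls.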
BAZ2B confirm: inhibits human BAZ2B bromodomain, hit validation | shares compounds with Pol kappa inh-1 | AlphaScreen BAZ2B / biotin-H3K14Ac peptide displacement | Potency, µM, most hits filed as inhibitors | 25 tested, 100% active; calls by dose curve
Target sequence (Q9UIF8 whole entry, looked up): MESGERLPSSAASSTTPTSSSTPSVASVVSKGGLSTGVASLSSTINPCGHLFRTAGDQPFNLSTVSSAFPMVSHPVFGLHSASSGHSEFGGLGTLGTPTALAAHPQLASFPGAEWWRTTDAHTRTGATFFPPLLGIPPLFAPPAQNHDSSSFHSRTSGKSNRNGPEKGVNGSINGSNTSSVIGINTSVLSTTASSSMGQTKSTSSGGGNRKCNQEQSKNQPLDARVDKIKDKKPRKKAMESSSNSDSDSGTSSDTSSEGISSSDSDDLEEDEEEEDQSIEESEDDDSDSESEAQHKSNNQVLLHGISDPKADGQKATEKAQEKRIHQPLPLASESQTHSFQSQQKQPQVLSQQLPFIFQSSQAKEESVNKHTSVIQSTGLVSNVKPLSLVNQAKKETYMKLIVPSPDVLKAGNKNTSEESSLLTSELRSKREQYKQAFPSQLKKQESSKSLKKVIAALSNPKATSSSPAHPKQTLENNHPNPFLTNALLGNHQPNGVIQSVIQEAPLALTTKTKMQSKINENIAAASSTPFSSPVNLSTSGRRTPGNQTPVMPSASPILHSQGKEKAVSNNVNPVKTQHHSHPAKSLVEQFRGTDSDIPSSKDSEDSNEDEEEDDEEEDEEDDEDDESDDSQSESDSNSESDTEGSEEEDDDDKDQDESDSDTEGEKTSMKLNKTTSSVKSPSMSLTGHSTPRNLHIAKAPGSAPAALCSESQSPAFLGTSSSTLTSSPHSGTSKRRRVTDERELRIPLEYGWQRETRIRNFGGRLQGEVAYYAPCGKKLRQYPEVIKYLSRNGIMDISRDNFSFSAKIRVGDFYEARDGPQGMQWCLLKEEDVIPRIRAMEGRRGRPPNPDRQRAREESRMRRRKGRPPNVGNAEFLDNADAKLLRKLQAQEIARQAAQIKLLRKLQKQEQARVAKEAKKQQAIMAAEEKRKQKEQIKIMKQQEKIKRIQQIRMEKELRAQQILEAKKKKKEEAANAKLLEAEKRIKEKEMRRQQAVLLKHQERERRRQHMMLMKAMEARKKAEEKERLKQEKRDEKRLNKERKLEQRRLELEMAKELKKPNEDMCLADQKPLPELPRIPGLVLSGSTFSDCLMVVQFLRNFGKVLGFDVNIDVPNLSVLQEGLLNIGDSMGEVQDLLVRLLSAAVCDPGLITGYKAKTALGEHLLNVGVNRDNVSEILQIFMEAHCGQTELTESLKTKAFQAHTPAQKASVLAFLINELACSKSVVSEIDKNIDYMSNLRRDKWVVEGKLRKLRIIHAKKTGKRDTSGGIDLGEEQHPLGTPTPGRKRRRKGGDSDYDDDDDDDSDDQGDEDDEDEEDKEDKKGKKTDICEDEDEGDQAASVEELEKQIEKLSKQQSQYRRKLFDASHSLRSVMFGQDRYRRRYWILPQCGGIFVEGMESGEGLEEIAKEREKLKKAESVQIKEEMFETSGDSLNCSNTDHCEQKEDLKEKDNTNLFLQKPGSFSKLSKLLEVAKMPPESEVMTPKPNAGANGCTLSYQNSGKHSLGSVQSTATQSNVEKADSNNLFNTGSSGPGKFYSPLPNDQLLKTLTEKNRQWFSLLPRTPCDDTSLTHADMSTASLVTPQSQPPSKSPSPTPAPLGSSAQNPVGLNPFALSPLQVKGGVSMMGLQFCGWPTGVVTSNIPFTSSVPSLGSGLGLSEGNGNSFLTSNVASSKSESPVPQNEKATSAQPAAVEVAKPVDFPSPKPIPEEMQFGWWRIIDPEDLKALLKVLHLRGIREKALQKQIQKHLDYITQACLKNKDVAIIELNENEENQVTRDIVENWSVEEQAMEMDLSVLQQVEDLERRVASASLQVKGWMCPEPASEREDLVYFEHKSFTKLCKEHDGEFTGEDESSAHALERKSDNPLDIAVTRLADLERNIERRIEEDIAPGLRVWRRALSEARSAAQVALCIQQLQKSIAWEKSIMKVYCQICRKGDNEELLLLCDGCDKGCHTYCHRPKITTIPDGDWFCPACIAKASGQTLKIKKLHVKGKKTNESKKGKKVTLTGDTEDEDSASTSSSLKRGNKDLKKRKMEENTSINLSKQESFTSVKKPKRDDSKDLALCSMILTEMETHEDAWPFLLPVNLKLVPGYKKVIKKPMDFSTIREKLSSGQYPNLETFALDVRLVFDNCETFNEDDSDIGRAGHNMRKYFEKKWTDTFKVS
BAZ2B bead ctr: interferes with AlphaScreen signal in BAZ2B counterscreen; Potency, µM (doses to about 57.1 µM), hits mostly inhibitors; 25 tested, under 10 active; shares compounds with Pol kappa inh-1; AlphaScreen biotin-His6 peptide bead counterscreen, signal decrease; AID 588859;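 active = clear concentration-dependent signal drop in the bead assay lacking the target, so a primary-screen artifact; inconclusive = weak, partial or single-dose response; inactive = no response, so a real primary hit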
PGK validate: validation of Trypanosoma brucei phosphoglycerate kinase inhibitors | shares compounds with Pol kappa inh-1 | TbPGK coupled GAPDH assay, Kinase-Glo luminescence | Potency, µM (doses to about 57.5 µM), most hits filed as inhibitors | 500 tested, 79% active; note: nearly all actives have a fitted effect of over 65% in size
POLI cherry-pick: Human Pol iota inhibitor confirmatory assay; shares compounds with Pol kappa inh-1; Pol iota primer extension, TAMRA/BHQ fluorescence; Potency, µM, usual class: inhibitors; 1,500 tested, 77% active
GALK confirm: galactokinase (human) inhibition, confirmation; Potency, µM (doses to about 115 µM), usual class: inhibitors; AID 2015; purified GALK, Kinase-Glo ATP depletion luminescence; shares compounds with Pol eta inh-1; 150 tested, 70% active
GALK redox cs: redox cycling activity in phenol red-HRP assay. 150 tested, 40% active. shares compounds with Pol eta inh-1. Potency, µM (titrated, usually from 115 µM), usual class: inhibitors. Phenol red-HRP H2O2 redox cycling, absorbance 600 nm
HEK293 viability: reduces HEK-293 cell viability in GALK counter-screen. shares compounds with Pol eta inh-1. HEK-293 viability, ATP luminescence (CellTiter-Glo), 24/48 h. Potency, µM (doses to about 46.1 µM), hits mostly inhibitors. 170 tested, 10% active. AID 2547
Pol kappa inh-2: Pol kappa (human) inhibition, cherry-pick confirmation; Potency, µM, actives largely listed as inhibitors; purified Pol-kappa, fluorescent strand-displacement substrate; shares compounds with Pol eta inh-1; 920 tested, 76% active
Pol eta inh-2: confirmation of human DNA polymerase eta inhibitors | shares compounds with Pol eta inh-1 | Pol eta primer extension, TAMRA/BHQ fluorescence, 10 min | Potency, µM, actives largely listed as inhibitors | 2,600 tested, 64% active | AID 720502
Numbers stand for hits; . = inactive; ? = inconclusive; / = not tested or not shown; [ ] = another dose, or the depositor's remark. Unless noted, calls come from the whole dose curve; as a rule, active = well fitted curve in the direction sought with a large enough effect; inconclusive = small, poorly fitted or top-dose-only effect, or another doubt; inactive = no such curve, though single readings can be large; an effect the other way counts as inactive or inconclusive.

SMILES	POLB inh	WRN inhibitor	Pol kappa inh-1	FEN1 inhibitor	Pol eta inh-1	POLI inh	POLI cherry-pick	Pol eta inh-2	others
CCN(CC)c1ccc(/C=C2/C(=O)NC(=O)N(CC3CCCO3)C2=O)cc1 (centres undefined)	.	.	.	?	.	?	/	/
NC(=O)c1ccc(N=Cc2c(O)n(Cc3ccco3)c(=O)[nH]c2=O)cc1	?	50µM	50µM	40µM	22µM	11µM	30	48	PGK validate=9.2µM;Pol kappa inh-2=30
COc1ccc(COC(=O)CCNC(=O)c2ccc(Cl)cc2)cc1	/	.	.	.	.	.	/	/
C=C1C(=O)O[C@@H]2C[C@@H](C)[C@@H]3C=CC(=O)[C@@]3(C)[C@@H](OC(=O)CC(=O)O[C@H]3[C@@H]4C(=C)C(=O)O[C@@H]4C[C@@H](C)[C@@H]4C=CC(=O)[C@]43C)[C@H]12	20µM	45µM	35µM	?	7.9µM	4.5µM	19	17
C=C(C)C(=O)Nc1cccc(C2=NOC3(C2)C[C@@H](C(N)=O)N(C(=O)/C=C/CC)C3)c1 (some centres undefined)	3.5µM	?	28µM	.	7.9µM	16µM	?	19	BAZ2B confirm=10;BAZ2B bead ctr=.;PGK validate=?;Pol kappa inh-2=19
OC[C@@H]1O[C@H](OC2[C@@H](O)[C@@H](O)C(O)O[C@@H]2CO)[C@H](O)[C@@H](O)[C@@H]1OC1O[C@H](CO)[C@@H](O)[C@H](O)[C@@H]1O (some centres undefined)	/	/	.	/	/	/	/	/
Cc1ccc2nc(N3CCN(C)CC3)[nH]c2c1	.	.	.	.	.	.	/	/
O=C1C(=O)c2ccccc2-c2ccccc21	?	.	.	.	2.5µM	0.71µM	/	/	PGK validate=4.1µM;GALK confirm=1.9µM;GALK redox cs=0.84µM;HEK293 viability=7.1µM
N#CC(C#N)=NNc1ccc(S(N)(=O)=O)cc1	.	56µM	45µM	40µM	13µM	20µM	/	67	PGK validate=.;Pol kappa inh-2=?
Cc1cc(OC(=O)N(C)C)nn1C(=O)N(C)C	/	/	.[12 µM]	/	/	/	/	/
C=C(C)C(=O)Nc1cccc(C2=NOC3(C2)C[C@@H](C(N)=O)N(C(=O)C2(C)CC2)C3)c1 (some centres undefined)	1.1µM	?	45µM	?	3.2µM	50µM	?	9.5	BAZ2B confirm=1.3;BAZ2B bead ctr=?;PGK validate=?
CCN1C(=O)/C(=C/c2ccc3c(c2)CCN3CCCCl)C(=O)NC1=S	28µM	.[11.6 µM]	45µM	?	13µM	14µM	67	43
CCOCCCNC(=O)c1c[nH]c2ccc(S(=O)(=O)N(C)c3ccc(Cl)cc3F)cc2c1=O	?	/	.	.	.	.	/	/
Cc1cc(/C=C2\C(=O)NC(=O)N(Cc3ccccc3Cl)C2=O)c(C)n1-c1ccc(C(=O)O)cc1	16µM	56µM	50µM	.	10µM	8.9µM	21	24
COc1cc2cc(C(=O)N3CC(COS(C)(=O)=O)c4ccc(O)cc43)[nH]c2c(OC)c1OC (centres undefined)	/	.	10µM	.	3.2µM	1.8µM	4.7	6.7	Pol kappa inh-2=3
C=C1CC[C@H](O)C/C1=C/C=C1\CCC[C@]2(C)[C@H]1CC[C@H]2[C@@H](C)CCCC(C)C	/	/	.[12 µM]	/	/	/	/	/
Cc1ccc(N2C(=O)NC(=O)/C(=C\c3cc(C)n(-c4cc(C(=O)O)cc(C(=O)O)c4)c3C)C2=O)cc1	.	?	?	56µM	7.9µM	8.9µM	/	38	PGK validate=?;Pol kappa inh-2=17
CCCCC/C=C\C/C=C\C/C=C\C/C=C\CCCC(N)=O	/	/	.[19.4 µM]	/	/	/	/	/
Cc1cc(/C=C2\C(=O)NC(=O)N(c3ccc(Cl)cc3)C2=O)c(C)n1-c1sc2c(c1C#N)CCCC2	?	?	79µM	?	20µM	10µM	75	30	Pol kappa inh-2=75
CCOC(=O)c1cc(-c2ccccc2)n(CCCC(=O)Nc2ccc(C)c(C)c2)c1C	?	/	.	?	.	?	/	/
C=C(C)C(=O)Nc1cccc(C2=NOC3(C2)C[C@H](C(N)=O)N(C(=O)COc2ccc(Cl)cc2)C3)c1 (some centres undefined)	4.5µM	?	18µM	.	7.9µM	45µM	17	8.5	BAZ2B confirm=5.6;BAZ2B bead ctr=.
C[C@](O)(CS(=O)(=O)c1ccc(F)cc1)C(=O)Nc1ccc(C#N)c(C(F)(F)F)c1	/	/	.[19.4 µM]	/	/	/	/	/
CC(C)=CCCN1CCC(NC(=O)C(O)(c2ccccc2)C2CCCC2)CC1 (centres undefined)	/	/	.	/	/	/	/	/
CC(C)C[C@H]1C(=O)N2CCC[C@H]2[C@]2(O)O[C@](NC(=O)[C@@H]3C=C4c5cccc6[nH]c(Br)c(c56)C[C@H]4N(C)C3)(C(C)C)C(=O)N12	/	/	.	/	/	/	/	/
CN(C)c1ccc(C=C2C(=O)NC(=O)NC2=O)cc1[N+](=O)[O-]	.	?	.	.	.	.	/	/
Cc1cc(/C=C2\C(=O)NC(=O)N(Cc3ccco3)C2=O)c(C)n1-c1ccc(C(=O)O)cc1	?	?	?	.	18µM	18µM	19	27
Cc1ccc(N2C(=O)NC(=O)/C(=C/c3ccc(-c4ccc(C(=O)O)c(Cl)c4)o3)C2=O)cc1	14µM	?	.	?	8.9µM	20µM	?	30
